The nature of assay [1]: qHTS of pediatric cancer cell lines to identify multiple opportunities for drug repurposing: Primary screen for BT-12 cells (AID 1347101). Also: nearly all actives have a fitted effect of over 25% in size. Also: potency is read from the fitted curve at half-maximal effect.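 As to activity change, negative = cytotoxic: plate controls were DMSO for no effect and bortezomib positive control for full effect.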 The method, boiled down:
(§1)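 Cells (500-1,000/well) rested 5 h, then received compounds for 48 h; metabolically active cells were measured by CellTiter-Glo luminescence. Final concentrations spanned up to 46 µM (MIPE, 11-point) or 0.59 nM-46 µM (NPC, 8-point) in primary screens, 11-point in follow-ups.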

Assay [2] can be described thus: qHTS of pediatric cancer cell lines to identify multiple opportunities for drug repurposing: Primary screen for OHS-50 cells (AID 1347103). Also: nearly all actives have a fitted effect of over 40% in size. Also: potency is read from the fitted curve at half-maximal effect.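 As to activity change, negative = cytotoxic: plate controls were DMSO neutral control for no effect and bortezomib positive control for full effect.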 The procedure, abridged:
as §1
Background: In qHTS, concentration-response curves come from the screen itself.

The nature of assay [3]: qHTS of pediatric cancer cell lines to identify multiple opportunities for drug repurposing: Primary screen for RD cells (AID 1347104). Also: nearly all actives have a fitted effect of over 55% in size. Also: potency is read from the fitted curve at half-maximal effect.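 As to activity change, negative = cytotoxic: plate controls were DMSO for no effect and bortezomib for full effect.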 The procedure, abridged:
(§2)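 Readout: CellTiter-Glo luminescence, 48 h treatment. Controls DMSO (neutral) and bortezomib 2.3 µM final (positive). Potency and efficacy taken from primary-screen concentration-response curves.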

A short description of assay [4]: qHTS of pediatric cancer cell lines to identify multiple opportunities for drug repurposing: Primary screen for MG 63 (6-TG R) cells (AID 1347105). Also: % is scaled to controls: 0 for no effect and ±100 for the full control effect; nearly all actives have a fitted effect of over 50% in size. The method, boiled down: as §2
A short description of assay [5]: qHTS of pediatric cancer cell lines to identify multiple opportunities for drug repurposing: Primary screen for control Hh wild type fibroblast cells (AID 1347106).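 Also: series mostly up to about 46 µM; % is scaled to controls: 0 for no effect and ±100 for the full control effect; a drop in luminescence marks cytotoxicity and a rise apparent proliferation; nearly all actives have a fitted effect of over 55% in size.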 The procedure, abridged: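 Cells (500-1,000/well) in growth media were settled 5 h at 37 degrees C, then given compounds for 48 h. Viability was read as CellTiter-Glo luminescence. Primary runs used MIPE at 11 points (0.78 nM-46 µM) and NPC at 8 points (0.59 nM-46 µM); follow-ups used 11 points.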

The nature of assay [6]: qHTS of pediatric cancer cell lines to identify multiple opportunities for drug repurposing: Primary screen for Rh41 cells (AID 1347108).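 Also: series mostly up to about 46 µM; luminescence drop marks cytotoxic hits; nearly all actives have a fitted effect of over 70% in size.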 The procedure, abridged: as §2
The nature of assay [7]: qHTS of pediatric cancer cell lines to identify multiple opportunities for drug repurposing: Primary screen for Rh18 cells (AID 1347102). Also: % is scaled to controls: 0 for no effect and ±100 for the full control effect; nearly all actives have a fitted effect of over 65% in size. The procedure, abridged:
as §1

A short description of assay [8]: qHTS of pediatric cancer cell lines to identify multiple opportunities for drug repurposing: Primary screen for Rh30 cells (AID 1347107). Also: series mostly up to about 46 µM; % is scaled to controls: 0 for no effect and ±100 for the full control effect; nearly all actives have a fitted effect of over 75% in size. The method, boiled down:
as §1

Assay [9] in a line: qHTS of pediatric cancer cell lines to identify multiple opportunities for drug repurposing: Confirmatory screen for NB1643 cells (AID 1347109). Also: potency is read from the fitted curve at half-maximal effect; nearly all actives have a fitted effect of over 45% in size. The procedure, abridged:
as §1

Assay [10] is described as follows: qHTS of pediatric cancer cell lines to identify multiple opportunities for drug repurposing: Confirmatory screen for A673 cells (AID 1347110).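 Also: potency is read from the fitted curve at half-maximal effect; cells exposed to compound for 48 h before the viability read; nearly all actives have a fitted effect of over 65% in size.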 The method, boiled down: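 A673 cells at 500-1,000 cells/well were dosed 5 h after plating, in dilution series up to 46 uM final; primary runs used 8 or 11 points and confirmatory runs used 11 points. Viability was read by CellTiter-Glo luminescence after 48 h, against DMSO and 2.3 uM bortezomib controls.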

This note sets out measurements from PubChem BioAssay (NCATS).

Structures are written as SMILES. Inconclusive results are not listed. Values without a mark were called inactive. Activity calls are given as the source filed them. Calls follow the shape of the dose curve; as a rule, active = well fitted curve in the direction sought with a large enough effect; inconclusive = small, poorly fitted or top-dose-only effect, or another doubt; inactive = no such curve, though single readings can be large; an effect the other way counts as inactive or inconclusive.

`CC1=C(CC(=O)O)c2cc(F)ccc2/C1=C\c1ccc(S(C)=O)cc1` (stereo not drawn): the Potency entry in assay [1], in assay [2], in assay [3], in [4] and in [6] was “inactive” each time. Besides, the compound was classed as inactive in assay [5].

Regarding `CC(C(O)c1ccc(O)cc1)N1CCC(Cc2ccccc2)CC1` (stereo not drawn), the Potency result in [1], in [7] and in [6] was “inactive” in each case. Moreover, the outcome in assay [5] and in assay [8] was inactive.

For `NC(CSCC(=O)O)C(=O)O` (stereo not drawn), the Potency result in assay [1], in assay [2], in assay [3], in assay [4] and in assay [6] was “inactive” each time. For the same compound, the compound was classed as inactive in assay [5].

With `O=C(O)c1ccccc1O`, the Potency result in assay [1], in assay [2], in assay [3], in [4] and in assay [6] was “inactive” in each case. The compound was called inactive in assay [5] and in [8].

As for `CCCCN1CCCC[C@H]1C(=O)Nc1c(C)cccc1C`, the Potency entry in [1], in [7], in [3], in assay [4] and in assay [6] was “inactive” in each case. Also, the result in [5] was inactive.

On to `CN(C)CCOC(C)(c1ccccc1)c1ccccn1` (stereo not drawn), for which the Potency entry in [1], in [2], in [3], in assay [4] and in assay [6] was “inactive” in each case. In addition, in [5], the outcome was inactive.

As to `Cc1cccc(Nc2cc(Cl)nc(SCC(=O)O)n2)c1C`, the Potency entry in assay [1], in assay [2], in assay [3], in [4] and in assay [6] was “inactive” in each case. Moreover, the compound was classed as inactive in assay [5] and in assay [8].

On to `Oc1ccc(C(O)CNCCCCCCNCC(O)c2ccc(O)c(O)c2)cc1O` (stereo not drawn), for which the Potency result in [1], in assay [2], in [3], in [4] and in assay [6] was “inactive” throughout. The outcome in assay [5] was inactive.

Take `CC(O)CN(CCN(CC(C)O)CC(C)O)CC(C)O` (stereo not drawn): the Potency entry in [1], in assay [2], in assay [3], in assay [4] and in [6] was “inactive” throughout. Moreover, the compound was classed as inactive in assay [5] and in assay [8].

For `CC1=C(C/C=C(\C)CCC[C@H](C)CCC[C@H](C)CCCC(C)C)C(=O)c2ccccc2C1=O`, the Potency result in assay [1], in [7], in assay [4] and in [6] was “inactive” throughout. In addition, the result in assay [5] and in [8] was inactive.

`O=C(O)COc1nn(Cc2ccccc2)c2ccccc12`: the Potency result in assay [1], in assay [2], in assay [3], in assay [4] and in assay [6] was “inactive” each time. Also, the result in assay [5] and in assay [8] was inactive.

For the compound `NC(=O)c1ncn([C@@H]2O[C@H](CO)[C@@H](O)[C@H]2O)n1`, the Potency result in assay [1], in assay [7], in [3] and in assay [6] was “inactive” in each case. Besides, the call in assay [5] was inactive.

As for `C[C@@H]1CN(c2c(F)c(F)c3c(=O)c(C(=O)O)cn(C4CC4)c3c2F)C[C@H](C)N1`, the Potency entry in [1], in assay [2], in [3], in assay [4] and in assay [6] was “inactive” each time. For the same compound, the result in [5] was inactive.

Regarding `COc1ccc2cc1Oc1ccc(cc1)C[C@H]1c3c(cc4c(c3Oc3cc5c(cc3OC)CCN(C)[C@@H]5C2)OCO4)CCN1C`, the values for the Potency in [1], in assay [2] and in assay [3] were 24.6 µM (active), 15.5 µM (active) and 23.7 µM (active), respectively. Besides, in assay [8], the result was inactive.

Turning to `CC(=O)CCC(=O)O`, the Potency result in [1], in assay [2], in assay [3], in assay [4] and in [6] was “inactive” throughout. In assay [5], the result was inactive.

For `Cc1cc(CC(=O)O)n(C)c1C(=O)c1ccc(Cl)cc1`, the Potency entry in [1], in assay [2], in assay [3], in assay [4] and in assay [6] was “inactive” throughout. Further, the outcome in [5] and in [8] was inactive.

`COC(=O)C1=C(C)NC(C)=C(C(=O)OC)C1c1ccccc1[N+](=O)[O-]`: the Potency result in [1], in assay [7], in [4] and in assay [6] was “inactive” throughout. In addition, the result in assay [5] and in assay [8] was inactive.

As for `CC(O)COc1ccccc1` (stereo not drawn), the Potency entry in assay [1], in [2], in assay [3] and in [4] was “inactive” in each case. Further, the call in assay [5] and in [8] was inactive.

As to `CC1=C(/C=C/C(C)=C/C=C/C(C)=C/C(=O)O)C(C)(C)CCC1`, the Potency entry in assay [1], in assay [3] and in assay [6] was “inactive” in each case. The Potency in assay [2] was 0.0309 µM (active). Besides, the compound was called inactive in assay [5] and in assay [8].

On to `O=c1[nH]c(=O)c2[nH]c(=O)[nH]c2[nH]1`, for which the activity change, negative = cytotoxic in [1] was 3.54% [at 11.5 µM]; in assay [2] it was -8.33% [at 11.5 µM]; in [3], 1.57% [at 9.22 µM]; in assay [4], -26.1% [at 9.22 µM]; in assay [5] it was 8.6% [at 9.22 µM]; in assay [8], 2.78% [at 9.22 µM]. Also, the activity change, negative = cytotoxic in assay [6] was -6.34% [at 9.22 µM].

With `CCCCC/C(C=O)=C\c1ccccc1`, the Potency in assay [1] is 0.155 µM (active); in assay [2], 0.001 µM (active); in [9] it was 7.37 µM (active); in [10], 2.93 µM (active). Also, the Potency entry in assay [3], in [4] and in [6] was “inactive” each time. Further, the result in [5] and in assay [8] was inactive.

On to `Cn1c(=O)c2c(ncn2CC2OCCO2)n(C)c1=O`, for which the Potency result in assay [1], in assay [2], in assay [3], in assay [4] and in [6] was “inactive” throughout. The compound was called inactive in [5] and in [8].

As for `O=Cc1ccccc1C=O`, the Potency result in assay [1], in assay [2], in assay [3], in assay [4] and in assay [6] was “inactive” each time. Also, the call in assay [5] and in assay [8] was inactive.

Turning to `CCn1cc(C(=O)O)c(=O)c2cnc(N3CCNCC3)nc21`, the Potency result in [1], in assay [2], in [3], in assay [4] and in assay [6] was “inactive” throughout. The result in assay [5] and in [8] was inactive.

In the case of `Cc1ccc(C(C)C)cc2c(C)ccc1-2`, the Potency result in assay [1], in [2], in assay [3], in assay [4] and in assay [6] was “inactive” each time. For the same compound, the call in assay [5] was inactive.

For the compound `OCC(CO)N[C@H]1C[C@](O)(CO)[C@@H](O)[C@H](O)[C@H]1O`, the Potency result in assay [1], in assay [2], in [3], in [4] and in [6] was “inactive” throughout. For the same compound, the result in assay [5] and in [8] was inactive.

Consider `CCCCCCCCCCCCCCCCCCOCC(O)CO` (stereo not drawn), for which the Potency result in assay [1], in assay [2], in assay [3], in assay [4] and in assay [6] was “inactive” in each case. The compound was classed as inactive in [5] and in [8].

Regarding `CNCC(O)c1ccc(O)c(O)c1` (stereo not drawn), the Potency result in assay [1], in assay [2], in [3], in assay [4] and in assay [6] was “inactive” each time. Besides, the call in assay [5] was inactive.

Regarding `C[C@@H](O)[C@H](N)C(=O)O`, the Potency entry in assay [1], in [2], in assay [3], in assay [4] and in assay [6] was “inactive” throughout. Also, the outcome in assay [5] and in assay [8] was inactive.

On to `CC1CC(OC(=O)C(O)c2ccccc2)CC(C)(C)N1C` (stereo not drawn), for which the Potency entry in assay [1], in [2], in [3], in [4] and in [6] was “inactive” throughout. Besides, the call in assay [5] and in assay [8] was inactive.

`C[C@]12C[C@H](O)[C@H]3[C@@H](CCC4=CC(=O)CC[C@@]43C)[C@@H]1CC[C@@H]2C(=O)CO`: the Potency result in [1], in [2], in assay [3], in assay [4] and in [6] was “inactive” in each case. In addition, the compound was called inactive in assay [5] and in assay [8].

Turning to `OC[C@H]1O[C@@H](O[C@@H]2[C@@H](CO)O[C@](O)(CO)[C@H]2O)[C@H](O)[C@@H](O)[C@H]1O`, the Potency entry in assay [1], in assay [2], in [3], in assay [4] and in [6] was “inactive” each time. Further, the call in assay [5] and in assay [8] was inactive.

With `CC(C)(C)NCC(O)COc1ccc(NC(=O)NC2CCCCC2)cc1` (stereo not drawn), the Potency result in assay [1], in assay [2], in [3], in assay [4] and in assay [6] was “inactive” each time. The outcome in [5] and in [8] was inactive.
